SMILES strings stand for the structures. Structures can show the parent of a compound that is named as a salt.
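Note: breast cancer cell viability read out with the CCK-8 kit after co-treatment of each compound with the ferroptosis inducer RSL3.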

The experiment relates to MDA-MB-231. Put plainly: relative cell viability, compound + RSL3, vs DMSO (fraction of DMSO control); higher = less growth inhibition. To be noted: 72 h.
Consider `CN1CCN(c2ccc(/C=C(\C#N)c3ccccc3Br)cc2)CC1` [DG172 (dihydrochloride)] + COC(=O)c1ccc([C@H]2c3[nH]c4ccccc4c3C[C@H](C(=O)OC)N2C(=O)CCl)cc1 [RSL3], for which the relative cell viability was found to be 0.61.

Regarding `COc1ccc(Nc2ccn(-c3ccccc3)n2)cc1` + COC(=O)c1ccc([C@H]2c3[nH]c4ccccc4c3C[C@H](C(=O)OC)N2C(=O)CCl)cc1 [RSL3], the relative cell viability is 0.839.

As for `NC(N)=N/N=C/c1cccc(Cl)c1Cl` [Raphin1 acetate] + COC(=O)c1ccc([C@H]2c3[nH]c4ccccc4c3C[C@H](C(=O)OC)N2C(=O)CCl)cc1 [RSL3], the relative cell viability is 0.603.

Consider `C[C@@H]1O[C@@H](O[C@H]2[C@H](Oc3cc(O)c4c(c3)O[C@H](c3ccc(O)cc3)CC4=O)O[C@H](CO)[C@@H](O)[C@@H]2O)[C@H](O)[C@H](O)[C@H]1O` [Naringin] + COC(=O)c1ccc([C@H]2c3[nH]c4ccccc4c3C[C@H](C(=O)OC)N2C(=O)CCl)cc1 [RSL3], for which the relative cell viability came to 0.658.

For the compound `COc1ccc(/C=C/c2cc(O)cc(O[C@@H]3O[C@H](CO)[C@@H](O)[C@H](O)[C@H]3O)c2)cc1` [Deoxyrhapontin] + COC(=O)c1ccc([C@H]2c3[nH]c4ccccc4c3C[C@H](C(=O)OC)N2C(=O)CCl)cc1 [RSL3], the relative cell viability came out at 0.693.

Consider `CC(C)c1c(C(=O)Nc2ccccc2)c(-c2ccccc2)c(-c2ccc(F)cc2)n1CC[C@@H](O)C[C@@H](O)CC(=O)O` [Atorvastatin Calcium] + COC(=O)c1ccc([C@H]2c3[nH]c4ccccc4c3C[C@H](C(=O)OC)N2C(=O)CCl)cc1 [RSL3], for which the relative cell viability was found to be 0.385.

The values above are taken from the supplement of paper PMC9492666.
